# From PubChem BioAssay
# Abeta rescue = compounds reversing amyloid beta toxicity in yeast; Potency, µM (doses to about 46.1 µM), hits mostly activators; yeast expressing A-beta42, growth rescue, OD600, 48 h; response scale: 0% DMSO, 100% iron-clioquinol control; AID 1347071; 410,000 compounds, 0.063% hits; note: nearly all actives have a fitted effect of over 55% in size
#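 Growth rescue measured by 600 nm absorbance after 48 h yeast culture at 30 C with compound. Values normalized between DMSO and an equimolar ferric chloride plus clioquinol control.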
# aSyn rescue = alpha-synuclein toxicity inhibition in yeast; AID 652106; Potency, µM (top dose mostly 46.1 µM), for the others: at the highest dose growth rescue (activation), most hits filed as activators; 370,000 compounds, 0.14% hits; Yeast expressing alpha-synuclein, growth rescue, BacTiter-Glo, 24 h; note: % of control where 0% means no effect; nearly all actives have a fitted effect of over 65% in size
#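 Screening used galactose-induced yeast with toxic alpha-synuclein levels, exposed to compound for 24 hr at 30 deg C. Cell growth, read with BacTiter-Glo luminescence, gave the measured signal.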
# TDP-43 yeast inh = rescues yeast growth from TDP-43 toxicity. 410,000 compounds, 1.8% hits. Potency, µM (top dose mostly 46.1 µM), inactives show at the top dose growth rescue (activation), actives largely listed as activators. TDP-43 expressing yeast growth rescue, BacTiter-Glo, 24 h; note: % of control where 0% means no effect; nearly all actives have a fitted effect of over 50% in size
#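 Cell-based yeast growth screen: TDP-43 expression induced in galactose, inoculum OD600=0.02 after raffinose pregrowth to mid-log. Read-out BacTiter-Glo luminescence at 24 hr, 30 deg C; inhibition of toxicity seen as signal increase.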
# FUS suppressor = suppressors of FUS proteinopathy in yeast; S. cerevisiae FUS-expressing, growth rescue, OD600, 24 h; Potency, µM (doses to about 76.6 µM), most hits filed as activators; 390,000 compounds, 0.24% hits;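 note: plate controls were DMSO vehicle for no effect and reference control for full effect; nearly all actives have a fitted effect of over 55% in size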
#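 Toxicity suppression screen in FUS-yeast. Cells induced with 2% galactose, starting OD 0.005, treated 24hr at 30C with compounds at multiple final concentrations; growth by OD600.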
# Mito fusion act = inhibitors of mitochondrial division or activators of mitochondrial fusion | S. cerevisiae fusion-defective mutant growth rescue, CellTiterGlo 48 h | AID 485298 | Potency, µM (titrated, usually from 46.1 µM), inactives show at the highest dose growth rescue (activation), usual class: activators | 320,000 compounds, 0.23% hits; note: % of control where 0% means no effect; nearly all actives have a fitted effect of over 45% in size
#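 Read-out: ATP-based luminescence (CellTiterGlo, 10 min ambient) reporting growth of fusion-defective ts yeast after 48 hours at 37C on glycerol/ethanol YPEG medium in the presence of compound.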
# The depositor's hits bear a star; i = inactive; u = inconclusive; x = no result shown; [ ] = remark or other dose. Most compounds without a hit are left out; they make up all but 2.2% or so of the library. Calls come from the whole dose curve; as a rule, active = well fitted curve in the direction sought with a large enough effect; inconclusive = small, poorly fitted or top-dose-only effect, or another doubt; inactive = no such curve, though single readings can be large; an effect the other way counts as inactive or inconclusive. Potency is the fitted concentration of half-maximal effect.
SMILES,Abeta rescue,aSyn rescue,TDP-43 yeast inh,FUS suppressor,Mito fusion act
CCOC(=O)C1=CCC(c2ccccc2)N(S(=O)(=O)c2ccc(C)cc2)[C@H]1CC (stereo not given in full),i,-3%,-6%,i,x
CC(Cc1cccs1)NC(=S)Nc1ccc(F)cc1 (stereo not given),13µM*,0%,-18%[0.397 µM],i,1%
COc1cc(OC)cc(C(=O)N2CCCc3ccccc32)c1,i,10%,4%,i,2%
COc1ccccc1N1C(=O)c2ccc(C(=O)Nc3ccc(C(=O)O)cc3)cc2C1=O,i,-5%,3%,i,2%
O=C(CSCc1ccc(F)cc1)Nc1ccc(F)cc1,i,-9%,u,i,8%
Cc1ccc(-n2ncc3c(NCc4ccccc4)ncnc32)cc1,i,-3%,9%,i,-2%
Cc1oc(-c2ccccc2F)nc1CS(=O)(=O)CC(=O)N1CCN(c2cccc(C(F)(F)F)c2)CC1,i,x,25%,i,x
Fc1cccc(NCc2cccn2-c2nnc(N3CCOCC3)s2)c1,i,22µM*,19%,i,x
O=C(CCSCc1ccc(Cl)cc1)NCCc1ccccc1,i,10%,18%,i,14%
COc1ccc(NC(=O)CC2C(=O)N(c3ccc(OC)cc3)C(=O)N2C2CCCCC2)cc1 (stereo not given),i,x,15%,i,x
Brc1ccc(CSc2ccc3nnc(-c4ccccn4)n3n2)cc1,i,0%,u,i,-1%
O=c1c2ccccc2nc(/C=C/c2ccc(Br)cc2)n1CCCO,i,-2%,u,i,u
O=C(NCc1ccccc1)c1ccc2ccccc2n1,i,0%,15%,i,u
CC(=O)c1ccc(NC(=O)c2noc(C(C)C)c2[N+](=O)[O-])cc1,i,-13%,18µM*,i,0%
O=C(O)c1ccc(N/N=C/c2cccc(C(F)(F)F)c2)cc1,i,-45%,13µM*,i,10%
CCN(Cc1ccccc1)C(=O)c1cc(-c2ccccc2)n[nH]1,i,x,18µM*,i,x
COCCNC(=S)NN=C1CCCCC1,i,0%,-18%,i,20%
Cc1ccc(C)c2[nH]c(=O)c(CN(Cc3ccco3)C(=O)Nc3ccccc3)cc12,i,3%,15%,u,14µM*
COc1ccc(OCC(=O)Nc2cccc3cccnc23)cc1,i,x,13µM*,i,17%
CCOC(=O)c1cccc(NS(=O)(=O)c2cc(-c3cnc(C4CC4)o3)ccc2C)c1,i,x,20µM*,i,x
CC(C)n1c(SCC(=O)Nc2ccc(F)cc2)nc2c(oc3ccccc32)c1=O,i,x,20µM*,i,x
N/C(Cc1ccc(Cl)cc1Cl)=N\OC(=O)c1ccccc1F,i,-78%,-94%,i,0%
COc1ccc(CNC(=O)C(C)N2Cc3ccccc3C2=O)cc1 (stereo not given),i,x,19%[9.22 µM],i,x
Cc1ccc2ccc(C(Nc3ccccc3)c3ccc(F)cc3)c(O)c2n1 (stereo not given),u,-26%,3.2µM*,i,x
CN(C)c1ccnc2sc(C(N)=O)c(N)c12,i,22%,2%,i,-2%
SMILES,Abeta rescue,aSyn rescue,TDP-43 yeast inh,FUS suppressor,Mito fusion act
Cc1cccc(CSc2nc3c(c(-c4cccs4)c2C#N)CN(C)CC3)c1,i,3%,3%,i,30%
O=[N+]([O-])c1cc([N+](=O)[O-])c2c(=Nc3ccccc3)n(-c3ccccc3)n(O)c2c1,i,-7%,13µM*,i,-13%
CCCc1ccc(C(C)NC(=S)NC2CCCCC2)cc1 (stereo not given),11µM*,-15%,11%,i,-10%
CC1CC(=O)c2c(cc3c(-c4c(O)cc(O)c5c(O)c6c(cc45)OC(C)CC6=O)c(O)cc(O)c3c2O)O1 (stereo not given),i,-21%,35µM*,i,-6%
Cc1ccc(NC(=O)c2nc(S(=O)(=O)Cc3ccccc3C)ncc2Cl)cc1C,i,18%,4%,i,-37%
COc1cc(C(=O)NNc2nc3cc4c(cc3s2)OCO4)cc(OC)c1OC,i,3%,12%,i,-5%
CC(CCl)n1c(=O)c2ccccc2n1C(=O)c1ccccc1 (stereo not given),i,-11%,11µM*,i,x
